Experimental data taken from the supplement of paper PMC6555819.

Columns and labels:
Experiment in all cases: PBM binding z-score (relative to random genomic background probes); higher = stronger binding; sequences stand for … in GC…GCGATTGACAGCGTAGAATGAAGG
[1] = test system: FXR:RXRa (NR concentration 270 nM, RXRa partner concentration 90 nM)
Outline: (§1)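 Regression normalization was applied to scanned fluorescence from custom Agilent 4×180K protein-binding microarrays. Before scanning, arrays were incubated 1 h with ligand-free nuclear receptor dimers, and binding was detected with antibodies against each partner (one per run). Binding z-scores use the random background probes as reference.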

[2] = test system: LXRa:RXRa (NR concentration 270 nM, RXRa partner concentration 90 nM)
Outline: as §1

[3] = test system: LXRa homodimer (NR concentration 270 nM)
Outline: as §1

[4] = test system: LXRb:RXRa (NR concentration 270 nM, RXRa partner concentration 90 nM)
Outline: as §1

[5] = test system: LXRb homodimer (NR concentration 270 nM)
Outline: as §1

[6] = test system: PPARa:RXRa (NR concentration 270 nM, RXRa partner concentration 90 nM)
Outline: as §1

[7] = test system: PPARg:RXRa (NR concentration 180 nM, RXRa partner concentration 90 nM)
Outline: as §1

[8] = test system: PPARg:RXRa 270nM:90nM, anti-RXR (NR concentration 270 nM, RXRa partner concentration 90 nM)
Outline: as §1

[9] = test system: PPARg:RXRa 30nM:10nM, anti-RXR (NR concentration 30 nM, RXRa partner concentration 10 nM)
Outline: as §1

[10] = test system: PPARg:RXRa 90nM:30nM, anti-RXR (NR concentration 90 nM, RXRa partner concentration 30 nM)
Outline: as §1

[11] = test system: PPARg:RXRa DBDmut IVT, anti-RXR (DBD mutation: RXRa K156A/R161A, NR concentration 270 nM, RXRa partner concentration 90 nM)
Outline: as §1

[12] = test system: PPARg:RXRa IVT, anti-PPARg (NR concentration 270 nM, RXRa partner concentration 90 nM)
Outline: as §1

[13] = test system: PPARg DBDmut:RXRa IVT, anti-PPARg (DBD mutation: PPARg1 K132A/R137A, NR concentration 270 nM, RXRa partner concentration 90 nM)
Outline: as §1

[14] = test system: PPARg DBDmut IVT, anti-PPARg (DBD mutation: PPARg1 K132A/R137A, NR concentration 270 nM)
Outline: as §1

[15] = test system: PPARg homodimer (NR concentration 180 nM)
Outline: as §1

[16] = test system: PXR:RXRa (NR concentration 270 nM, RXRa partner concentration 90 nM)
Outline: as §1

[17] = test system: PXR homodimer (NR concentration 270 nM)
Outline: as §1

[18] = test system: RARa:RXR (NR concentration 270 nM, RXRa partner concentration 90 nM)
Outline: as §1

[19] = test system: RARa homodimer (NR concentration 270 nM)
Outline: as §1

[20] = test system: RARb:RXRa (NR concentration 270 nM, RXRa partner concentration 90 nM)
Outline: as §1

Sequence | PBM binding z-score [1] | PBM binding z-score [2] | PBM binding z-score [3] | PBM binding z-score [4] | PBM binding z-score [5] | PBM binding z-score [6] | PBM binding z-score [7] | PBM binding z-score [8] | PBM binding z-score [9] | PBM binding z-score [10] | PBM binding z-score [11] | PBM binding z-score [12] | PBM binding z-score [13] | PBM binding z-score [14] | PBM binding z-score [15] | PBM binding z-score [16] | PBM binding z-score [17] | PBM binding z-score [18] | PBM binding z-score [19] | PBM binding z-score [20]
TCTGCTAGGTCAGTTGGTCAGCTCACGAGCTGCC | 1.02 | 0.925 | -0.62 | 0.62 | 0.255 | 1.53 | 0.508 | 1.87 | 1.28 | 1.87 | 3.21 | 3.07 | 0.484 | 0.713 | -0.202 | 0.341 | -1.06 | 0.601 | -1.19 | 3.18
CCTACTGGGCCATTCAGAGGTCATTGAGCATATG | 2.93 | 4.74 | 6.54 | 3.65 | 0.261 | 4.02 | 2.49 | 3.28 | 1.01 | 2.38 | 4 | 4.21 | 0.182 | -0.178 | 2.75 | 4.88 | 2.54 | 4.74 | 0.462 | 3.14
CCGACTGGGGTATAAGGTTACCATAAGCCAGCCC | 0.283 | 1.57 | -0.00996 | 0.982 | -0.761 | 1.69 | 1.79 | 2.38 | 0.774 | 2.06 | 1.17 | 1.24 | -0.919 | -1.39 | 0.667 | 0.301 | -0.29 | 1.24 | 0.0701 | 0.726
CGAACTAGGTCATTGACAGGACCGTGAATAGTAA | 4.32 | 2.36 | 0.141 | 1.66 | -0.048 | 4.62 | 7.17 | 6.36 | 3.72 | 5.79 | 8.09 | 8.42 | 3.24 | 1.41 | 2.02 | 0.914 | -0.0715 | 1.5 | 0.647 | 3.51
